Bioassay records from PubChem BioAssay.
D2 ag-1: activates the human D2 dopamine receptor. actives 0.53% (n = 340,000). HEK293 T-REx D2 cells, calcium flux agonist mode. activation, % at 2 µM;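 active = activation over 3 SD above normal in the single-dose calcium agonist read, cut at about 30% in these data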; also: 0% is about no effect
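Agonism is scored from calcium flux in a force-coupled, inducible HEK293 cell line expressing D2, read kinetically for 180 s after compound addition against dopamine controls.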
D2 antagonist: antagonizes the human D2 dopamine receptor; P14416; HEK293 TREx D2 cells, calcium flux, dopamine EC80; inhibition, % at 10 µM; actives 2% (n = 340,000); in the data active = inhibition above about 30%; inactive = below that, where a call was filed; also: 0% is about no effect
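Dopamine at EC80 is the agonist stimulus; test compounds precede it by 180 s. Calcium flux read kinetically in a force-coupled, inducible HEK293 T-REx D2 cell line.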
D2 PAM-1: potentiates the human D2 dopamine receptor allosterically; P14416; DiscoveRx D2 beta-arrestin cells, luminescence, 90 min; 100% = 57 uM dopamine signal; potentiation, % (test concentration not listed); actives 0.23% (n = 360,000); AID 624464; in the data active = potentiation above about 50%; inconclusive = mostly about 30% to 49%
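PathHunter D2 cells, attached overnight at 37 deg C, received compound in DMSO plus dopamine at EC20 (50 nM final) for 90 min at 37 deg C. Beta-arrestin recruitment was read as luminescence after 1 h with detection reagent at ambient temperature.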
D2 ag-2: activates the human D2 dopamine receptor; P14416; DiscoveRx PathHunter D2 beta-arrestin, luminescence, 90 min; 100% = 57 uM dopamine signal; activation, % (no concentration beside the values); actives 0.084% (n = 360,000); AID 624465; in the data active = activation above about 40%; inconclusive = between about 15% and that limit
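Agonist mode: compounds alone added to overnight-plated D2 PathHunter cells for 90 min at 37 C, with 57 uM final dopamine (EC100) defining full response. Beta-arrestin recruitment detected by chemiluminescent reagent, read after 1 h at ambient temperature.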
D2 PAM-2: positive allosteric modulators of human D2 dopamine receptor; potentiation, % at 10 µM; P14416; actives 0.34% (n = 340,000); AID 485347; HEK293 T-REx D2, calcium flux, EC20 dopamine potentiation;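 active = potentiation over 3 SD above the plate norm, cut at about 30% in these data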; also: 0% is about no effect
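Using a no-wash calcium dye in inducible, force-coupled HEK293 Trex cells expressing D2, we tracked fluorescence each second for 180 s after compound, then for 180 s after EC20 dopamine to detect augmented signalling.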
D3 ag: confirmation of human D3 dopamine receptor agonists, beta-arrestin; DiscoveRx D3 beta-arrestin cells, luminescence, 90 min; shares compounds with D2 ag-1; actives 4% (n = 2,300); AID 720506; Potency, µM (doses to about 76.9 µM), without a hit: at the highest dose activation, hits mostly activators;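 also: potency is read from the fitted curve at half-maximal effect; 100% = dopamine control response; nearly all actives have a fitted effect of over 70% in size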
Target sequence (P35462 whole entry, looked up): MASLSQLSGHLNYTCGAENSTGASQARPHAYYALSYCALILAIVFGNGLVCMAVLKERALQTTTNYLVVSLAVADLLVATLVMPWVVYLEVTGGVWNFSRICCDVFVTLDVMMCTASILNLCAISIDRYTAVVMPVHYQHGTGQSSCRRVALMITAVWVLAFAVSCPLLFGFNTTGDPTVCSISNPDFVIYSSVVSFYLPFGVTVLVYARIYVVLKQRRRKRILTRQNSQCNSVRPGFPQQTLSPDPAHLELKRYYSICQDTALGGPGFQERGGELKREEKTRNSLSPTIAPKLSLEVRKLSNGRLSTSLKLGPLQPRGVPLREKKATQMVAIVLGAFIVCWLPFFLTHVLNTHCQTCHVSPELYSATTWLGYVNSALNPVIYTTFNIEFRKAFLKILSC
D2 ag-3: activates human D2 dopamine receptor in D3 counterscreen | DiscoveRx PathHunter D2 beta-arrestin, luminescence, 90 min; response scale: percent relative to full dopamine signal | shares compounds with D2 ag-1 | actives 5.9% (n = 2,300) | AID 720507 | Potency, µM (highest dose often 76.9 µM), without a hit: top-dose activation, usual class: activators; also: potency is read from the fitted curve at half-maximal effect; % of control where 0% means no effect; nearly all actives have a fitted effect of over 70% in size
Active calls of the source: *; ? = inconclusive; · = no result shown. In the library only some 2.4% were active in any assay of this set; here they are far more common. Unless noted, calls follow the shape of the dose curve; as a rule, active = well fitted activation curve with a large enough effect; inconclusive = small, poorly fitted or top-dose-only effect; inactive = flat fitted curve, though single readings scatter.

SMILES	D2 ag-1	D2 antagonist	D2 PAM-1	D2 ag-2	D2 PAM-2	others
N#CCCN(C(=O)COC(=O)c1cccc(S(=O)(=O)N2CCCC2)c1)c1ccc(F)cc1	1	-4	-15	-1	-1
Cc1ccc(NC(=O)c2nc(S(=O)(=O)Cc3ccccc3C)ncc2Cl)cc1C	0	34*	-12	-6	-2	D3 ag=-19%;D2 ag-3=-10%
O=C(Cc1ccc(Cl)cc1)NNC(=S)NC(=O)c1cccnc1	1	40*	-7	3	3
Clc1cccc(OCCN2CCN(CCOc3cccc(Cl)c3)CC2)c1	74*	93*	-15	?	-24	D3 ag=?;D2 ag-3=25%
COc1cccc(CN2CCC(C(=O)N3CCN(c4ccccc4F)CC3)CC2)c1	26	1	-10	2	-8	D3 ag=3%;D2 ag-3=16%
CCSc1nc(CC)c2c(c1C#N)CCCC2	56*	-2	-5	-1	-19	D3 ag=-4%;D2 ag-3=9%
COc1ccc(/C=N/Nc2nnc(-c3ccccc3)c(=O)[nH]2)cc1	60*	-21	-7	2	-21	D3 ag=6%;D2 ag-3=2%
COc1ccccc1N1CCN(CCCn2c(=S)[nH]c3ccccc3c2=O)CC1	9	82*	-36	2	-30
CCC(C)n1c(NC(=O)c2ccccc2)c(C#N)c2nc3ccccc3nc21 (stereo not drawn)	0	-6	-11	-6	-7
CCC(=O)C1=C(c2cccc(OC)c2)N(C(=O)CC)n2c(nnc2C2CCCCC2)S1	0	·	·	·	-1
Cn1cc[nH]c1=S	25	-4	11	-4	-12	D3 ag=-3%;D2 ag-3=-4%
CCOC(=O)C1CCN(Cc2cccc(OC)c2)CC1	76*	44*	-3	?	-27	D3 ag=-16%;D2 ag-3=24%
COc1cc(NC(=O)CCc2nnc3ccc(NCc4ccco4)nn23)cc(OC)c1	52*	4	0	-1	1	D3 ag=11%;D2 ag-3=15%
COc1ccc(-n2c3c(c(=O)[nH]c2=O)C(NC(=O)c2ccccc2Cl)(C(F)(F)F)C(=O)N3)cc1 (stereo not drawn)	0	·	·	·	6
O=C(CSc1nc2ccsc2c(=O)n1Cc1ccc(F)cc1)NCc1ccc(Cl)cc1	0	·	·	·	-6
Cc1cc(C(=O)COC(=O)c2ccc[nH]c2=O)c(C)n1C	1	-15	19	-1	2
COc1cc2[nH]c3c(=O)n4c(nc3c2cc1OC)SCCC4	1	6	14	0	7	D3 ag=7%;D2 ag-3=-3%
O=S(=O)(c1ccc2nc(COc3ccc(Cl)cc3Cl)[nH]c2c1)N1CCOCC1	0	38*	-11	1	1	D3 ag=6%;D2 ag-3=4%
Cn1nnnc1Sc1ncnc2scc(-c3ccc(F)cc3)c12	·	·	1	-2	·	D3 ag=-2%;D2 ag-3=-4%
CC(=O)N(Cc1ccco1)C1(C(=O)NC2CCCCC2)CCCCC1	·	·	-6	-3	·
COc1cccc(C(=O)N2CCN(c3ccccn3)CC2)c1	·	·	-4	?	-18	D3 ag=?;D2 ag-3=26%
O=C(CCN1CCN(c2ccccc2F)CC1)Nc1ccccc1Cl	70*	88*	-10	-1	-24	D3 ag=-3%;D2 ag-3=21%
Cc1ccc(-c2nc(CS(=O)CC(=O)NCCN3CCCC3)c(C)o2)cc1 (stereo not drawn)	-1	-5	-4	-5	-7
CCOC(=O)NC(=O)/C(C#N)=N\Nc1cccc(Cl)c1	7	38*	-2	4	9	D3 ag=9%;D2 ag-3=-2%
Cc1ccc(C(=O)CCC(=O)OCC(=O)NNC(=O)c2ccc([N+](=O)[O-])cc2)cc1	·	·	28	1	·	D3 ag=0%;D2 ag-3=5%
SMILES	D2 ag-1	D2 antagonist	D2 PAM-1	D2 ag-2	D2 PAM-2	others
O=C(CN1CCN(c2ccccc2)CC1)Nc1ccc(OCc2ccccc2)cc1	44*	55*	-19	12	-14	D3 ag=?;D2 ag-3=18%
O=C(NCCN1CCN(c2ccccc2)CC1)c1ccc2c(c1)[nH]c(=S)n1c3ccccc3nc21	48*	34*	-25	3	-17	D3 ag=?;D2 ag-3=12%
CC(C)C[C@@H](CO)N1CCN(CCCc2ccccc2)CCC1=O	-1	35*	-7	-2	8	D3 ag=-1%;D2 ag-3=18%
Cc1c(NC2=C(Cl)C(=O)N(c3ccccc3Cl)C2=O)c(=O)n(-c2ccccc2)n1C	44*	-4	-6	0	-19	D3 ag=-5%;D2 ag-3=-4%
CC1=C/C(=C\C=C(C#N)C#N)N(C)c2ccccc21	32*	-21	-4	-3	-12	D3 ag=-26%;D2 ag-3=-8%
COc1ccc(-c2noc(CN3CCN(C(=O)c4cccs4)CC3)n2)c(OC)c1OC	29	-3	-6	-9	-13	D3 ag=1%;D2 ag-3=5%
COc1ccc([C@H]2CC(=O)C=C(c3cccc4c3Oc3ccccc3S4)C2)cc1OC	1	6	3	-1	4	D3 ag=3%;D2 ag-3=4%
CC(C)c1ccc(NC(=O)CN2CCN(c3ccccn3)CC2)cc1	15	0	-9	14	-11
O=C(CNCc1cccs1)NC12CC3CC(CC(C3)C1)C2	30	6	9	14	-15
COc1cccc(C2C(=O)N(C3CCCCC3)CC(=O)N2Cc2ccc(Cl)cc2)c1 (stereo not drawn)	·	·	·	·	-15
O=C(Nc1cn(-c2ccccc2)nc1-c1ccc(Cl)cc1)c1ccccc1	-1	-11	-6	-2	7
O=C(Nc1ccccc1C(F)(F)F)N1CCN(c2ccccn2)CC1	50*	19	-1	-5	-16	D3 ag=0%;D2 ag-3=5%
C#CCNC(=O)C1=C[C@@H](c2ccc(C#C)cc2)[C@H](CCCO)[C@@H](OCC)O1	0	32*	10	1	1	D3 ag=5%;D2 ag-3=-3%
COc1ccccc1N1CCN(C(=O)Cn2cnc3onc(-c4ccc(F)cc4)c3c2=O)CC1	-1	·	·	·	-1
CCC(=O)N1CCc2cc(S(=O)(=O)CCC(=O)Nc3ccc(C(C)=O)cc3)ccc21	-1	2	1	2	7
COc1ccccc1OCC(=O)NC1CCSc2ccccc21 (stereo not drawn)	1	-8	0	-6	-1	D3 ag=-8%;D2 ag-3=4%
O=[N+]([O-])c1c(NCCO)cc(N2CCN(Cc3ccc4c(c3)OCO4)CC2)c2nonc12	40*	-12	-25	-3	-19	D3 ag=-1%;D2 ag-3=13%
COCCN(C(=O)C1=COCCO1)c1c(N)n(CC(C)C)c(=O)[nH]c1=O	1	0	-3	6	-1	D3 ag=-5%;D2 ag-3=22%
N#C/C(=C/c1ccc(N2CCOCC2)o1)c1nc2ccccc2[nH]1	25	-16	-13	1	3	D3 ag=?;D2 ag-3=3%
CC1CN(CCOc2ccc(F)cc2)CC(C)O1 (stereo not drawn)	-1	-6	-4	-2	5
O=c1nc2ccccc2c2n1CC(CN1CCN(c3ccccc3F)CC1)N2 (stereo not drawn)	29	16	-21	2	-14	D3 ag=-3%;D2 ag-3=8%
O=C(c1ccc(Br)o1)N1CC=C(c2ccccc2)CC1	·	·	-13	2	·
COc1ccccc1C(=O)N1CCC(N2CCN(c3ccccc3)CC2)CC1	78*	69*	-6	?	-23	D3 ag=?;D2 ag-3=?
